Data reported in PubChem BioAssay (EPA / NIEHS).
Values joined by “and” are separate entries in the source; they are usually repeats but may differ in a detail not shown here. Identical values can stand only once. A structure can be active in one record and inactive in another. Active and inactive are the calls of the source. Rule for the calls: active = hit-call score of the fitted dose curve at least 0.9, where 1 is the maximum; inactive = score below 0.9.

Key:
[1] = read-out: C-C motif chemokine 2 (Homo sapiens) (UniProt P13500); test: BSK_KF3CT_MCP1: BioMAP Diversity Plus: KF3CT Assay for Monocyte Chemoattractant Protein 1 (MCP1/CCL2) Biomarker Activity (AID 2283073); conditions: primary human keratinocytes with fibroblasts; actives raise or lower the signal
How it was run: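 ELISA read-out of MCP-1, 24 h post-dose, in primary human skin keratinocytes co-cultured with fibroblasts. Parallel SRB staining monitors cytotoxicity; changes fitted both directions relative to DMSO.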

[2] = read-out: Matrix Metallopeptidase 9 (MMP9), MMP9 (gene 4318); test: BSK_KF3CT_MMP9: BioMAP Diversity Plus: KF3CT Assay for Matrix Metallopeptidase 9 (MMP9) Biomarker Activity (AID 2283074); conditions: primary human keratinocytes with fibroblasts; actives raise or lower the signal;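 for AC50: MMP9 protein level quantified by ELISA in the co-culture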
How it was run: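 Human keratinocyte/foreskin fibroblast co-culture; compound added; 24 h; MMP-9 by ELISA; bidirectional fit vs DMSO baseline.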

[3] = read-out: urokinase plasminogen activator (uPA), PLAU (gene 5328); test: BSK_KF3CT_uPA: BioMAP Diversity Plus: KF3CT Assay for urokinase plasminogen activator (uPA) Biomarker Activity (AID 2283075); conditions: primary human keratinocytes with fibroblasts; actives raise or lower the signal
How it was run: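 ELISA readout of uPA, analyzed for signal gain or loss relative to DMSO, from a human primary keratinocyte–foreskin fibroblast co-culture measured 24 h after chemical treatment.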

CD40, CD40 (gene 958) [4] = test: BSK_LPS_CD40: BioMAP Diversity Plus: LPS Assay for CD40 Biomarker Activity (AID 2283076); conditions: primary human HUVEC with PBMC; actives raise or lower the signal
How it was run: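 In the LPS system of human endothelial cells with peripheral blood mononuclear cells, CD40 levels were read by ELISA 24 h post-treatment. Signal changes in either direction were fitted against the DMSO baseline, with parallel SRB protein staining.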

[5] = read-out: E-selectin (Homo sapiens) (UniProt P16581); test: BSK_LPS_Eselectin: BioMAP Diversity Plus: LPS Assay for Eselectin Biomarker Activity (AID 2283077); conditions: primary human HUVEC with PBMC; actives raise or lower the signal
How it was run: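 E-selectin ELISA on LPS-stimulated endothelial cell/PBMC co-cultures, read 24 h post-treatment; gains and losses fitted against DMSO. Parallel SRB staining (0.1% SRB after 10% TCA fixation, 560 nm) flags overt cytotoxicity.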

[6] = read-out: Interleukin-8 (IL8), CXCL8 (gene 3576); test: BSK_LPS_IL8: BioMAP Diversity Plus: LPS Assay for Interleukin-8 (IL8) Biomarker Activity (AID 2283078); conditions: primary human HUVEC with PBMC; actives raise or lower the signal
How it was run: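 ELISA read-out of IL-8 after 24 h chemical treatment of LPS-activated endothelial/PBMC human primary co-cultures. Changes either up or down relative to DMSO; overt cytotoxicity checked by sulforhodamine B staining in parallel wells.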

[7] = BSK_LPS_SRB: Viability Assessment in the BioMAP Diversity Plus: LPS Assay (AID 2283079); conditions: primary human HUVEC with PBMC;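 note: total protein by sulforhodamine B absorbance as a cytotoxicity measure; measured one day after compound addition; fitted in both directions against DMSO so loss or gain of signal counts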
How it was run: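 SRB viability endpoint: cells fixed with 10% TCA, stained with 0.1% SRB, read at 560 nm, 24 h post-dose. HUVEC/PBMC co-culture; signal change in either direction scored relative to DMSO.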

[8] = read-out: Interleukin-1 alpha (IL1a), IL1A (gene 3552); test: BSK_LPS_IL1a: BioMAP Diversity Plus: LPS Assay for Interleukin-1 alpha (IL1a) Biomarker Activity (AID 2283080); conditions: primary human HUVEC with PBMC; actives raise or lower the signal
How it was run: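 Readout is IL-1a level by ELISA, 24 h post-dose, fitted as gain or loss relative to DMSO. System: LPS-activated human primary co-culture of vascular endothelium and peripheral blood mononuclear cells, with parallel SRB total-protein cytotoxicity.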

[9] = read-out: Monocyte Chemoattractant Protein-1 (MCP1), CCL2 (gene 6347); test: BSK_LPS_MCP1: BioMAP Diversity Plus: LPS Assay for Monocyte Chemoattractant Protein-1 (MCP1) Biomarker Activity (AID 2283081); conditions: primary human HUVEC with PBMC; actives raise or lower the signal;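 for AC50: secreted MCP-1 protein quantified by ELISA in culture supernatant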
How it was run: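 Secreted MCP-1 read by ELISA at 24 h post-dosing in an LPS-activated co-culture of endothelial cells with peripheral blood mononuclear cells. Fits run in both directions, DMSO as baseline; parallel SRB staining tracks overt cytotoxicity.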

[10] = BSK_LPS_PGE2: BioMAP Diversity Plus: LPS Assay for Prostaglandin E2 (PGE2) Biomarker Activity (AID 2283082); conditions: primary human HUVEC with PBMC; actives raise or lower the signal;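 for AC50: secreted prostaglandin E2 measured by ELISA in LPS-stimulated co-culture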
How it was run: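 LPS-activated HUVEC/PBMC co-culture; cmpd dosed, 24 h; PGE2 by ELISA; bidirectional fit vs DMSO; SRB (0.1%, TCA-fixed, 560 nm) in parallel plates for overt cytotox.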

[11] = read-out: Macrophage colony-stimulating factor (MCSF), CSF1 (gene 1435); test: BSK_LPS_MCSF: BioMAP Diversity Plus: LPS Assay for Macrophage colony-stimulating factor (MCSF) Biomarker Activity (AID 2283083); conditions: primary human HUVEC with PBMC; actives raise or lower the signal
How it was run: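 Bidirectional fitting against DMSO was applied to M-CSF levels read by ELISA at 24 h post-dose. The system pairs human umbilical vein endothelium with peripheral blood mononuclear cells; parallel SRB staining tracked cytotoxicity.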

[12] = read-out: Tissue Factor, F3 (gene 2152); test: BSK_LPS_TissueFactor: BioMAP Diversity Plus: LPS Assay for Tissue Factor Biomarker Activity (AID 2283084); conditions: primary human HUVEC with PBMC; actives raise or lower the signal
How it was run: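 Compound was added to an endothelial cell/PBMC co-culture, and after 24 h tissue factor (CD142) was read by ELISA. Gain or loss of signal was fitted against a DMSO baseline, and parallel SRB staining (560 nm) tracked overt cytotoxicity.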

[13] = read-out: Tumor necrosis factor (Homo sapiens) (UniProt P01375); test: BSK_LPS_TNFa: BioMAP Diversity Plus: LPS Assay for Tumour Necrosis Factor alpha (TNFa) Biomarker Activity (AID 2283085); conditions: primary human HUVEC with PBMC; actives raise or lower the signal
How it was run: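 Read-out is ELISA of TNFa in primary human endothelial cell–PBMC co-cultures at 24 h after compound. Activity in either direction was fitted against DMSO.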

[14] = read-out: Vascular cell adhesion molecule 1 (VCAM1), VCAM1 (gene 7412); test: BSK_LPS_VCAM1: BioMAP Diversity Plus: LPS Assay for Vascular cell adhesion molecule 1 (VCAM1) Biomarker Activity (AID 2283086); conditions: primary human HUVEC with PBMC; actives raise or lower the signal
How it was run: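 HUVEC + PBMC co-culture, LPS system; compound 24 h; VCAM-1 by ELISA; bidirectional fit vs DMSO control; parallel SRB (0.1%, TCA-fixed, 560 nm) for cytotoxicity.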

CD38, CD38 (gene 952) = test: BSK_SAg_CD38: BioMAP Diversity Plus: SAg Assay for CD38 Biomarker Activity (AID 2283087); conditions: primary human HUVEC with PBMC; actives raise or lower the signal
How it was run: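 Human HUVEC plus PBMC co-culture stimulated with superantigen; CD38 measured by ELISA 24 h after chemical dosing. Fluorescence read-out, bidirectional fit against DMSO; cytotoxicity tracked in parallel by SRB and Alamar Blue.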

CD40, CD40 (gene 958) [15] = test: BSK_SAg_CD40: BioMAP Diversity Plus: SAg Assay for CD40 Biomarker Activity (AID 2283088); conditions: primary human HUVEC with PBMC; actives raise or lower the signal
How it was run: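 CD40 is measured by fluorescence ELISA in an endothelial/PBMC primary human co-culture at 24 h post-dose. Fitting is bidirectional, DMSO baseline. Parallel SRB staining (560 nm) flags cytotoxicity.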

CD69, CD69 (gene 969) = test: BSK_SAg_CD69: BioMAP Diversity Plus: SAg Assay for CD69 Biomarker Activity (AID 2283089); conditions: primary human HUVEC with PBMC; actives raise or lower the signal;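 for AC50: cell surface CD69 protein quantified by ELISA with fluorescence detection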
How it was run: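 Primary human vascular co-culture (umbilical vein endothelium with peripheral blood mononuclear cells) exposed to test chemical for 24 h. CD69 levels quantified by fluorescence ELISA; DMSO served as negative control for bidirectional fitting.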

[16] = read-out: Monocyte Chemoattractant Protein-1 (MCP1), CCL2 (gene 6347); test: BSK_SAg_MCP1: BioMAP Diversity Plus: SAg Assay for Monocyte Chemoattractant Protein-1 (MCP1) Biomarker Activity (AID 2283090); conditions: primary human HUVEC with PBMC; actives raise or lower the signal
How it was run: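 MCP-1 levels in the endothelial–PBMC SAg co-culture were quantified by ELISA at 24 h post-dosing; both increases and decreases versus DMSO scored. Cytotoxicity monitored by SRB total protein in parallel cultures.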

[17] = read-out: E-selectin (Homo sapiens) (UniProt P16581); test: BSK_SAg_Eselectin: BioMAP Diversity Plus: SAg Assay for Eselectin Biomarker Activity (AID 2283091); conditions: primary human HUVEC with PBMC; actives raise or lower the signal
How it was run: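 Cell-surface E-selectin is read by ELISA at 24 h in the SAg co-culture of HUVEC and PBMC. Curves are fitted in both directions relative to DMSO. Parallel SRB total-protein staining tracks overt toxicity.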

[18] = read-out: Transforming growth factor beta 1 (TGFb1), TGFB1 (gene 7040); test: BSK_KF3CT_TGFb1: BioMAP Diversity Plus: KF3CT Assay for Transforming growth factor beta 1 (TGFb1) Biomarker Activity (AID 2283072); conditions: primary human keratinocytes with fibroblasts; actives raise or lower the signal
How it was run: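 Primary human skin cells (keratinocytes, foreskin fibroblasts) were co-cultured, exposed to test chemical and sampled at 24 h. TGF-b1 levels were measured by ELISA and fitted bidirectionally relative to DMSO.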

Chain of Tumor necrosis factor (Homo sapiens) (P01375 whole entry, looked up): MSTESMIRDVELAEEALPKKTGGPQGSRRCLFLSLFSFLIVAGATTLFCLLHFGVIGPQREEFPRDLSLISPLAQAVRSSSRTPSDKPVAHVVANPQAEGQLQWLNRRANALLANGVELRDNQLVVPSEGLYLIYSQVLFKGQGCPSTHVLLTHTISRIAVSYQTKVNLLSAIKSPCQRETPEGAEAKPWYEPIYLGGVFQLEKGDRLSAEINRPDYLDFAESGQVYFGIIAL
Chain of E-selectin (Homo sapiens) (P16581 whole entry, looked up): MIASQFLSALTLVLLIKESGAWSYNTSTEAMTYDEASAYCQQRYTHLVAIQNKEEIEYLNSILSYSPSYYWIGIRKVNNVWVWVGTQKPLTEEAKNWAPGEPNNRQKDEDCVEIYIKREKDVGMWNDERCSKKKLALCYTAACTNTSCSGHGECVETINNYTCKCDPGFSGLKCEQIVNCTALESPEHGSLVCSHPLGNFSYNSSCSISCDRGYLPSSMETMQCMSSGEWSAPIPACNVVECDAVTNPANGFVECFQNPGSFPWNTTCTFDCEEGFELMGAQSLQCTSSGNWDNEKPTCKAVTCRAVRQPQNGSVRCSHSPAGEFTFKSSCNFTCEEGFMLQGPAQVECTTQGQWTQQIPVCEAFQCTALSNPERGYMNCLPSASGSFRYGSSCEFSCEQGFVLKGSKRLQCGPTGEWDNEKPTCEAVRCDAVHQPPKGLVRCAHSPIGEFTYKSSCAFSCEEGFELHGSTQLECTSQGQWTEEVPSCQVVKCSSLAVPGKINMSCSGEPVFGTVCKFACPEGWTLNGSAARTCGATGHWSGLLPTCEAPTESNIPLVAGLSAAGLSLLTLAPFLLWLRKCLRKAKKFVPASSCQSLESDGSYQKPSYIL

## O=P(O)(O)CCC(F)(F)C(F)(F)C(F)(F)C(F)(F)C(F)(F)C(F)(F)C(F)(F)C(F)(F)F
[1]
  outcome: inactive
[2]
  outcome: inactive
[3]
  outcome: inactive
CD40, CD40 (gene 958) [4]
  AC50: 30 µM (active)
  outcome: inactive
[5]
  outcome: inactive
[6]
  outcome: inactive
[7]
  AC50: 35.3 µM (active)
  outcome: inactive
[8]
  outcome: inactive
[9]
  outcome: inactive
[10]
  AC50: 30 µM (active)
  outcome: inactive
[11]
  AC50: 27.7 µM (active) and 30 µM (active)
[12]
  outcome: inactive
[13]
  outcome: inactive
[14]
  outcome: inactive
CD38, CD38 (gene 952)
  AC50: 30 µM (active)
  outcome: inactive
CD40, CD40 (gene 958) [15]
  AC50: 30 µM (active)
  outcome: inactive
CD69, CD69 (gene 969)
  outcome: inactive
[16]
  outcome: inactive
[17]
  outcome: inactive

## CCCCc1oc2ccccc2c1C(=O)c1cc(I)c(OCCN(CC)CC)c(I)c1
[18]
  AC50: 5.6 µM (active)
[1]
  AC50: 11.9 µM (active)
[2]
  AC50: 6.54 µM (active)
[3]
  AC50: 9.85 µM (active)
CD40, CD40 (gene 958) [4]
  AC50: 13.9 µM (active)
[5]
  AC50: 24.2 µM (active)
[6]
  AC50: 25.9 µM (active)
[7]
  AC50: 19.4 µM (active)
[8]
  AC50: 19.1 µM (active)
[9]
  AC50: 26.1 µM (active)
[10]
  outcome: inactive
[11]
  AC50: 10.8 µM (active)
[12]
  AC50: 25.2 µM (active)
[13]
  AC50: 23.5 µM (active)
[14]
  AC50: 24.3 µM (active)
CD38, CD38 (gene 952)
  AC50: 12.4 µM (active)
CD40, CD40 (gene 958) [15]
  AC50: 10.5 µM (active)
CD69, CD69 (gene 969)
  AC50: 11.4 µM (active)
[17]
  AC50: 22.7 µM (active)
